Screens from PubChem BioAssay.
D2 PAM-1: D2 dopamine receptor (human) potentiation | P14416 | HEK293 T-REx D2, calcium flux, EC20 dopamine potentiation | potentiation, % at 10 µM | 340,000 compounds, 0.34% hits | AID 485347;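 active = potentiation over 3 SD above the plate norm, cut at about 30% in these data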; also: 0% is about no effect
Target sequence (P14416 whole entry, looked up): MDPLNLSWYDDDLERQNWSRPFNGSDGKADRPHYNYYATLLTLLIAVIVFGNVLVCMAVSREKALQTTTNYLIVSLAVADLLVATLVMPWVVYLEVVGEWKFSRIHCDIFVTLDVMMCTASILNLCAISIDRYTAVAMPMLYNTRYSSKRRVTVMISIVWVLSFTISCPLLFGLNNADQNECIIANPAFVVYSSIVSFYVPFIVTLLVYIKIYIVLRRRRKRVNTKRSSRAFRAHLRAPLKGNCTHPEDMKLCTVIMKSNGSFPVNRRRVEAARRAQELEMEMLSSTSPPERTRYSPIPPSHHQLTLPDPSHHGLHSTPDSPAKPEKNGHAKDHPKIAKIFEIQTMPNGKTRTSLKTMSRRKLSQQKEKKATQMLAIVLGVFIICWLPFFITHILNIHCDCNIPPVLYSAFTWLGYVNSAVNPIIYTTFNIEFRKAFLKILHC
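Tetracycline-induced Hek293 Trex D2 cells, force-coupled to calcium, loaded with no-wash calcium dye. Compound added with 180 s kinetic read for agonism, then EC20 dopamine and a further 180 s read for potentiation.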
Apoferritin bind: binds horse apoferritin like a general anesthetic; apoferritin/1-aminoanthracene competitive binding, fluorescence; 350,000 compounds, 0.074% hits; P02791; AID 485281; Potency, µM (top dose mostly 77.5 µM), without a hit: top-dose activity change, negative = displacement, most hits filed as inhibitors; active = well fitted inhibition curve with a large enough effect; inconclusive = small, poorly fitted or top-dose-only effect; inactive = no such curve, though single readings can be large or run the other way; also: potency is read from the fitted curve at half-maximal effect; % is scaled to controls: 0 for no effect and ±100 for the full control effect; nearly all actives have a fitted effect of over 20% in size
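Concentration-response curves derived by four-parameter Hill fitting of normalized fluorescence, where compounds displaced 1-AMA from 10 uM horse apoferritin following a brief 10 min room-temperature incubation; propofol titration acted as positive control.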
D2 antag: antagonists of human D2 dopamine receptor. P14416. HEK293 TREx D2 cells, calcium flux, dopamine EC80. inhibition, % at 10 µM. 340,000 compounds, 2% hits. AID 485344; in the data active = inhibition above about 30%; inactive = below that, where a call was filed; also: 0% is about no effect
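Tetracycline-induced HEK293 T-REx cells expressing D2 force-coupled to calcium signalling were dye-loaded, exposed to compound for 180 s, then challenged with an EC80 of dopamine; calcium flux was followed kinetically for a further 180 s.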
D2 ag-1: activates the human D2 dopamine receptor; P14416; HEK293 T-REx D2 cells, calcium flux agonist mode; activation, % at 2 µM; 340,000 compounds, 0.53% hits; AID 485358;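 active = activation over 3 SD above normal in the single-dose calcium agonist read, cut at about 30% in these data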; also: 0% is about no effect
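Calcium-flux readout, 1 cycle/sec over 180 s following compound pin transfer, in inducible HEK293 Trex D2 cells (force-coupled); dopamine controls included. Positive calcium responses during this window marked compounds as potential agonists.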
D2 ag-2: activates the human D2 dopamine receptor | DiscoveRx PathHunter D2 beta-arrestin, luminescence, 90 min; 100% = 57 uM dopamine signal | activation, % (no concentration beside the values) | 360,000 compounds, 0.084% hits | AID 624465; in the data active = activation above about 40%; inconclusive = between about 15% and that limit
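Agonist mode: compounds alone added to overnight-plated D2 PathHunter cells for 90 min at 37 C, with 57 uM final dopamine (EC100) defining full response. Beta-arrestin recruitment detected by chemiluminescent reagent, read after 1 h at ambient temperature.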
D2 PAM-2: potentiates the human D2 dopamine receptor allosterically; P14416; DiscoveRx D2 beta-arrestin cells, luminescence, 90 min; 100% = 57 uM dopamine signal; potentiation, % (concentration not given with the values); 360,000 compounds, 0.23% hits; in the data active = potentiation above about 50%; inconclusive = mostly about 30% to 49%
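PathHunter D2 cells, attached overnight at 37 deg C, received compound in DMSO plus dopamine at EC20 (50 nM final) for 90 min at 37 deg C. Beta-arrestin recruitment was read as luminescence after 1 h with detection reagent at ambient temperature.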
* = called active by the depositor; ? = inconclusive; nt = no result shown; [ ] = remark or other dose. Rows were chosen to be rich in hits. Some 2.5% of all compounds tested hit in one or more screens of this group.

SMILES	D2 PAM-1	Apoferritin bind	D2 antag	D2 ag-1	D2 ag-2	D2 PAM-2
CCCCN(Cc1ccccc1)S(=O)(=O)c1ccc2[nH]c(=O)oc2c1	4.9	-12.9%	2.9	-2.0	-0.7	-1.7
COc1cccc(-c2cc3nc(NCc4ccc(C)cc4C)n(C)c(=O)c3s2)c1	nt	nt	nt	nt	1.4	-4.8
CO[C@H]1COC(=O)[C@@H](CCSC)NC(=O)C/C=C\[C@@H](C)COC(=O)[C@@H](OCc2ccccc2)/C=C\[C@@H]1C	nt	-2.0%[15.3 µM]	nt	nt	nt	nt
N/C(Cc1ccc(Cl)cc1Cl)=N\OC(=O)c1ccccc1F	-2.1	-12.6%	-3.8	-0.9	14.8	61.3*
Cc1ccccc1OCc1nc2ccc(S(=O)(=O)N3CCOCC3)cc2[nH]1	0.2	?	9.8	0.5	-4.9	0.0
CCN(CC)c1ccc(/C=C/c2cc(-c3ccccc3)c3ccccc3n2)cc1	-5.9	9.7%	43.3*	53.8*	1.9	-2.6
Cc1cccc(NC(=O)Cn2nnc(C(=O)NCc3ccco3)c2N)c1	-5.8	?	34.4*	1.9	-4.0	-3.6
CCC(C)c1ccccc1NC(=O)COC(=O)c1ccc2[nH]c3c(c2c1)CCCC3 (configuration not stated)	-17.1	-12.6%	70.5*	-0.4	5.0	14.2
CCN(CC(=O)Nc1c(F)cccc1F)C(=O)C1CCCO1 (configuration not stated)	nt	nt	nt	nt	-0.7	1.2
Cc1oc2c(C)c(O)ccc2c(=O)c1-c1ccc2ccccc2n1	-4.3	-4.8%	43.9*	-0.3	-2.7	-14.8
COc1cc(/C=C2\CCCc3c2nc2ccccc2c3C(=O)O)cc([N+](=O)[O-])c1O	-3.4	3.3%	-18.0	1.5	-9.2	-21.5
Cc1cc(Oc2ccc(C#N)cc2)nc(NCc2ccccc2)n1	28.4	-17.6%	42.4*	1.1	-0.8	-5.2
CC(=O)Nc1cccc(C(=O)N/N=C/c2ccc(F)cc2)c1	-12.1	-12.6%	-0.6	0.8	-3.4	-14.9
COc1cc(/C=N/N(CCO)C2=NS(=O)(=O)c3ccccc32)cc(OC)c1OC	7.1	0.3%	-30.5	0.4	3.6	3.2
CC(C)OCCCn1c(=S)[nH]c2cc3c(cc2c1=O)OCO3	1.6	-7.2%	49.5*	-0.6	1.2	16.3
Nc1nonc1-n1nnc(C(=O)N/N=C/c2ccccc2Cl)c1CN1CCOCC1	43.5*	6.6%	3.9	0.2	3.9	-9.3
COc1ccc(CNC(=O)COC(=O)c2n[nH]c3ccccc23)cc1	-8.0	?	1.0	0.7	-2.4	19.9
CCOc1ccc(NC(=O)CSc2nnc(C3CC3)n2C2CC2)cc1	3.8	nt	42.8*	0.1	-6.6	1.8
CCCC1(c2ccccc2)NC(=O)N(CC(=O)Nc2ccc3c(c2)OCCO3)C1=O (configuration not stated)	nt	nt	nt	nt	-4.3	-9.0
C[C@@H](C(=O)N[C@@H](Cc1ccccc1)C(=O)O)n1nnc2ccccc2c1=O	-1.7	-6.0%	-27.5	0.6	-3.9	-4.1
CC12CC3CC(C)(C1)CC(C(=O)NC1=NCCS1)(C3)C2	-3.8	?	18.3	2.0	-2.5	-7.3
CC(NC(=O)COc1cccnc1[N+](=O)[O-])c1ccc(F)cc1 (configuration not stated)	34.4*	-8.5%	0.3	-0.2	1.9	-1.1
Cc1cc(C)cc(NC(=O)C2CCN(S(=O)(=O)c3ccc4[nH]c(=O)ccc4c3)CC2)c1	-16.3	-16.4%	31.2*	-0.3	2.5	-9.2
COc1ccccc1CNCC(=O)Nc1cc(S(=O)(=O)N2CCCCC2)ccc1C	nt	nt	nt	nt	?	-8.5
CCOc1ccc(-c2c(C(=O)N/N=C/c3ccc(Cl)cc3)nnn2-c2nonc2N)cc1	84.1*	-10.9%	-10.1	-0.2	6.2	-0.4
Nc1ccccc1Nc1cc(-c2cccc(Cl)c2)nn1-c1ccccc1	6.4	-17.7%	-4.8	0.9	?	67.6*
COc1ccc(CN2CCOCCOCCOCCOCC2)cc1	-2.2	-10.4%	-13.7	0.5	-1.5	16.0
CSc1nc(-c2ccccc2)cc(C)c1C#N	-6.0	-6.5%	-21.1	-0.8	-6.8	-1.0
